Results reported in PubChem BioAssay (NCATS).
Records with an inconclusive call do not appear. Activity calls are given as the source filed them. The call rests on the fitted dose curve; in most records, active means well fitted curve in the direction sought with a large enough effect; inconclusive means small, poorly fitted or top-dose-only effect, or another doubt; inactive means no such curve, though single readings can be large; an effect the other way counts as inactive or inconclusive.

Columns and labels:
[1] = qHTS of pediatric cancer cell lines to identify multiple opportunities for drug repurposing: Primary screen for BT-12 cells (AID 1347101); further: nearly all actives have a fitted effect of over 25% in size
In short: (§1)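 Cells (500-1,000/well) rested 5 h, then received compounds for 48 h; metabolically active cells were measured by CellTiter-Glo luminescence. Final concentrations spanned up to 46 µM (MIPE, 11-point) or 0.59 nM-46 µM (NPC, 8-point) in primary screens, 11-point in follow-ups.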

[2] = qHTS of pediatric cancer cell lines to identify multiple opportunities for drug repurposing: Primary screen for Rh18 cells (AID 1347102); further: nearly all actives have a fitted effect of over 65% in size
In short: as §1

[3] = qHTS of pediatric cancer cell lines to identify multiple opportunities for drug repurposing: Primary screen for OHS-50 cells (AID 1347103); further: nearly all actives have a fitted effect of over 40% in size
In short: as §1

[4] = qHTS of pediatric cancer cell lines to identify multiple opportunities for drug repurposing: Primary screen for RD cells (AID 1347104); further: nearly all actives have a fitted effect of over 55% in size
In short: (§2)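 Following a 5-hour attachment period, cells at 500-1,000/well received compounds and were cultured for 48 hours. CellTiter-Glo was added and luminescence read to estimate viable, metabolically active cells.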

[5] = qHTS of pediatric cancer cell lines to identify multiple opportunities for drug repurposing: Primary screen for MG 63 (6-TG R) cells (AID 1347105); further: nearly all actives have a fitted effect of over 50% in size
In short: as §2

[6] = qHTS of pediatric cancer cell lines to identify multiple opportunities for drug repurposing: Primary screen for control Hh wild type fibroblast cells (AID 1347106);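 further: series mostly up to about 46 µM; a drop in luminescence marks cytotoxicity and a rise apparent proliferation; nearly all actives have a fitted effect of over 55% in size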
In short: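 Viability after 48 h compound treatment at 37C, 500-1,000 cells/well, read as ATP luminescence with CellTiter-Glo. Primary screens used 11-point (MIPE, 0.78 nM-46 µM) or 8-point (NPC, 0.59 nM-46 µM) final concentrations; follow-up screens used 11-point dilutions.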

[7] = qHTS of pediatric cancer cell lines to identify multiple opportunities for drug repurposing: Primary screen for Rh30 cells (AID 1347107); further: series mostly up to about 46 µM; nearly all actives have a fitted effect of over 75% in size
In short: as §1

[8] = qHTS of pediatric cancer cell lines to identify multiple opportunities for drug repurposing: Primary screen for Rh41 cells (AID 1347108);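 further: series mostly up to about 46 µM; luminescence drop marks cytotoxic hits; nearly all actives have a fitted effect of over 70% in size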
In short: as §2

Measured: Potency

CCOc1ccc2ccccc2c1C(=O)N[C@@H]1C(=O)N2[C@@H]1SC(C)(C)[C@@H]2C(=O)O
inactive: [1] | [2] | [3] | [4] | [5] | [6] | [7] | [8]

O=C(O)[C@@H]1CSCN1
inactive: [1] | [2] | [3] | [4] | [5] | [6]

Cc1cc(O)cc2c1O[C@](C)(CCC[C@H](C)CCC[C@H](C)CCCC(C)C)CC2
inactive: [1] | [2] | [3] | [4] | [5] | [6] | [7] | [8]

O=S(=O)(O)c1cc(I)c(O)c2ncccc12
inactive: [1] | [2] | [3] | [4] | [5] | [6] | [7] | [8]

NC(=O)NC(=O)Cc1ccccc1
inactive: [1] | [2] | [3] | [4] | [5] | [6] | [7] | [8]

NC1CCN(c2cccc(Cl)n2)CC1
inactive: [1] | [2] | [3] | [4] | [5] | [6] | [7] | [8]

CCN(CC)C(C)CN1c2ccccc2Sc2ccccc21 (configuration not stated)
inactive: [1] | [2] | [3] | [4] | [5] | [6] | [7] | [8]

C[C@H]1O[C@@H](n2cc(F)c(=O)[nH]c2=O)[C@H](O)[C@@H]1O
inactive: [1] | [2] | [3] | [4] | [5] | [6] | [7] | [8]

COC(=O)[C@H]1[C@H]2C[C@@H]3c4[nH]c5cc(OC)ccc5c4CCN3C[C@H]2C[C@@H](OC(=O)COc2ccc(OC)cc2)[C@@H]1OC
inactive: [1] | [2] | [3] | [4] | [5] | [6] | [7] | [8]

O=C(Oc1ccccc1C(=O)O)c1ccccc1O
inactive: [1] | [2] | [3] | [4] | [5] | [6] | [7] | [8]

O=C1c2c(O)cccc2Cc2cccc(O)c21
inactive: [1] | [2] | [3] | [4] | [5] | [6] | [7] | [8]

CCCCN(CCCC)CCCOC(=O)c1ccc(N)cc1
inactive: [1] | [2] | [3] | [4] | [5] | [6] | [7] | [8]

Cc1ncc(COP(=O)(O)O)c(C=O)c1O
inactive: [1] | [2] | [3] | [4] | [5] | [6] | [7] | [8]

CC(C)C(=O)c1c(C(C)C)nn2ccccc12
inactive: [1] | [2] | [3] | [4] | [5] | [6] | [7] | [8]

CCOc1nc2cccc(C(=O)O)c2n1Cc1ccc(-c2ccccc2-c2nn[nH]n2)cc1
inactive: [1] | [2] | [3] | [4] | [5] | [6] | [7] | [8]

CC1(C)OC(=O)NC1=O
inactive: [1] | [2] | [3] | [4] | [5] | [6] | [8]

OCC(O)CN1CCN(c2ccccc2)CC1 (configuration not stated)
inactive: [1] | [2] | [3] | [4] | [5] | [6] | [7] | [8]

C[C@H]1O[C@H](O[C@H]2[C@H](O)[C@@H](O)[C@@H](O[C@H]3[C@H](O)[C@@H](O)[C@H](O)O[C@@H]3CO)O[C@@H]2CO)[C@H](O)[C@@H](O)[C@@H]1N[C@H]1C=C(CO)[C@@H](O)[C@H](O)[C@H]1O
inactive: [1] | [2] | [3] | [4] | [6] | [7] | [8]

CN(C)CCCO[C@@H]1[C@H]2OC(C)(C)O[C@H]2O[C@@H]1C(O)CO (some centres not stated)
inactive: [1] | [2] | [3] | [4] | [5] | [6] | [7] | [8]

Nc1ccc(S(=O)(=O)Nc2ccc(Cl)nn2)cc1
inactive: [1] | [2] | [3] | [4] | [5] | [6] | [7] | [8]

Cc1c(Cl)cccc1Nc1ccccc1C(=O)O
inactive: [1] | [2] | [3] | [4] | [5] | [6] | [7] | [8]

Cc1ncc([N+](=O)[O-])n1CC(O)CCl (configuration not stated)
inactive: [1] | [2] | [3] | [4] | [5] | [6] | [7] | [8]

COc1ccc(S(=O)(=O)Nc2nnc(CC(C)C)s2)cc1
inactive: [1] | [2] | [3] | [4] | [5] | [6] | [7] | [8]

N[C@H](C(=O)O)c1ccc(O)cc1
inactive: [1] | [2] | [3] | [4] | [5] | [6] | [8]
